Calls of active or inactive are those of the source. Unless noted, the rule behind the calls is not given here.
How the values were obtained:
[1] = anti-His antibody binders, primary screen, artefact control for SMM control protein annotation, biochemical, small-molecule microarray, 635 nm fluorescence (AID 1128); conditions: anti-His Alexa647 antibody binding, higher = more signal;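 note: score merges feature fluorescence with signal-to-noise for each printed compound spot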
[2] = test system: Human papillomavirus type 1a E7 protein (residues 1-88); experiment: HPV1a E7 small-molecule binders, primary screen, biochemical, small-molecule microarray, residues 1-88, 635 nm (AID 1129); conditions: small-molecule microarray binding, fluorescence 635 nm; higher = more signal
[3] = target: Focal adhesion kinase 1 (Homo sapiens) (UniProt Q05397); experiment: small-molecule microarray binders of FAK, primary screen, biochemical, 635/667 nm fluorescence, BSA, DTT (AID 1130); conditions: PTK2 binding, 635 nm fluorescence, higher = more signal;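 note: composite of spot emission at 667 nm and signal to noise over triplicate slides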
[4] = test system: Fibrinogen (Alexa647-labelled); experiment: fibrinogen binders on compound microarrays, profiling panel, artefact control for SMM control-protein annotation, biochemical, small-molecule microarray, 635/667 nm fluorescence (AID 1131); conditions: fibrinogen-A647 binding fluorescence, higher = more signal;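 note: z-score merges 667 nm fluorescence with per-spot signal-to-noise over triplicate slides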
[5] = target: Follistatin (Homo sapiens) (UniProt P19883); experiment: follistatin binders on small-molecule microarrays, primary screen, biochemical, small-molecule microarray, 635/667 nm fluorescence (AID 1132); conditions: FST binding, 635 nm fluorescence, higher = more signal
[6] = target: Fibroblast growth factor 2 (Homo sapiens) (UniProt P09038); experiment: FGF2 binders on small-molecule microarrays, primary screen, biochemical, small-molecule microarray, 635/667 nm fluorescence (AID 1133); conditions: small-molecule microarray binding, FGF2, fluorescence 635/667; higher = more signal
[7] = mitochondrial membrane potential change in A549 cells, profiling panel, cell-based, JC-1 fluorescence, basal, 24 h, 100 nL (AID 1138); conditions: higher = more signal;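 note: A549 lung adenocarcinoma cells under basal conditions with no added stimulus; test concentration not given here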
[8] = test system: Lefty1; experiment: Lefty1 binders on small-molecule microarrays, primary screen, biochemical, small-molecule microarray, 635/667 nm fluorescence (AID 1139); conditions: small-molecule microarray binding, fluorescence 635/667; higher = more signal
[9] = test system: wheat germ agglutinin (Triticum aestivum), Alexa647-labelled; experiment: wheat germ agglutinin binders on compound microarrays, profiling panel, artefact control for SMM control-protein annotation, biochemical, small-molecule microarray, 635/667 nm fluorescence (AID 1140); conditions: WGA-A647 binding, 635 nm fluorescence, higher = more signal;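 note: score merges 667 nm feature emission with signal to noise over triplicate slides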
[10] = target: Luciferin 4-monooxygenase (Photinus pyralis) (UniProt P08659); experiment: firefly luciferase enzyme inhibitors, primary screen, biochemical, luminescence, purified enzyme, 2006 set (AID 1141); conditions: SteadyGlo luminescence, 30 min, higher = more signal, called active from +8 up or from −8 down;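 note: cell-free assay with purified firefly luciferase at 100 ng per well in PBS; test concentration not given here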
[11] = test system: Wnt5a (protein binding on small-molecule microarray); experiment: Wnt5a binders on small-molecule microarray, primary screen, biophysical, 635/667 nm fluorescence (AID 1142); conditions: 635 nm fluorescence, higher = more signal;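 note: fluorescence read at 667 nm with signal to noise per printed feature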
[12] = cell viability in Huh7 cells, primary screen, cytotoxicity control for HCV replication inhibitor project, CellTiter-Glo luminescence, basal, 48 h (AID 1143); conditions: Huh7 HCV replicon, higher = more signal, called active from +8 up or from −8 down;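 note: Huh7 hepatoma cells carrying a hepatitis C replication reporter with no stimulus; test concentration not given here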
[13] = P. aeruginosa biofilm formation inhibitors, primary screen, PAO1 strain, BacTiter-Glo luminescence, LB-PBS (AID 1144); conditions: 12 h, higher = more signal
[14] = CREB reporter modulators without forskolin, primary screen, cell-based, PC12, CRE-LacZ reporter, unstimulated (AID 1145); conditions: no forskolin, luminescence, 4.5 h, higher = more signal, called active from +8 up or from −8 down
[15] = CREB reporter modulators under forskolin, primary screen, cell-based, PC12, CRE-LacZ reporter, forskolin-stimulated (AID 1146); conditions: luminescence, 4.5 h, higher = more signal, called active from +8 up or from −8 down;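 note: PC12 cells with 6xCRE LacZ reporter stimulated by forskolin 10 µM; beta-galactosidase reporter signal reflecting CREB driven transcription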
[16] = target: Streptavidin (Streptomyces avidinii) (UniProt P22629); experiment: streptavidin binders on small-molecule microarray, primary screen, artefact control for SMM compound annotation, biophysical, 635/667 nm fluorescence (AID 1147); conditions: streptavidin binding, higher = more signal;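 note: signal reflects streptavidin binding to arrayed compounds as a control protein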
[17] = small-molecule binders of probe aInhba, primary screen, biochemical, small-molecule microarray, 635/667 nm fluorescence (AID 1148); conditions: higher = more signal;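 note: score merges 667nm spot fluorescence with signal-to-noise for antibody binding to printed compounds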
[18] = target: Torsin-1A (Homo sapiens) (UniProt O14656); experiment: torsin A binders from cell lysate, primary screen, small-molecule microarray, wild-type, 635/667 nm (AID 1149); conditions: COS7 hTOR1A-WT lysate, 635 nm fluorescence, higher = more signal
[19] = target: Torsin-1A (Homo sapiens) (UniProt O14656); experiment: small-molecule binders of mutant TOR1A in lysate, primary screen, cell lysate, small-molecule microarray, COS7 lysate, 635/667 nm fluorescence (AID 1150); conditions: COS7 hTOR1A mutant lysate, 635 nm fluorescence, higher = more signal;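 note: score pools 667 nm emission and signal to noise measuring lysate protein binding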
[20] = test system: Sonic hedgehog protein (Shh); experiment: small-molecule binders of Shh protein, primary screen, biochemical, small-molecule microarray, 635/667 nm fluorescence (AID 1151); conditions: small-molecule microarray binding, 635 nm fluorescence; higher = more signal;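 note: Shh protein binding to compounds spotted on small-molecule microarray slides; score combines spot fluorescence intensity with signal-to-noise across triplicate slides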

Chain of Streptavidin (Streptomyces avidinii) (P22629 whole entry, looked up): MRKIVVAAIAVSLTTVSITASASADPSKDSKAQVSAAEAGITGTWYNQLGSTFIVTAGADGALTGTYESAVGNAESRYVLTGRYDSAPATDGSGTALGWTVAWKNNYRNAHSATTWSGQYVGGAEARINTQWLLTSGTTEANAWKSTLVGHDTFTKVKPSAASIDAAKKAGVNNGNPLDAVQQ
Chain of Torsin-1A (Homo sapiens) (O14656 whole entry, looked up): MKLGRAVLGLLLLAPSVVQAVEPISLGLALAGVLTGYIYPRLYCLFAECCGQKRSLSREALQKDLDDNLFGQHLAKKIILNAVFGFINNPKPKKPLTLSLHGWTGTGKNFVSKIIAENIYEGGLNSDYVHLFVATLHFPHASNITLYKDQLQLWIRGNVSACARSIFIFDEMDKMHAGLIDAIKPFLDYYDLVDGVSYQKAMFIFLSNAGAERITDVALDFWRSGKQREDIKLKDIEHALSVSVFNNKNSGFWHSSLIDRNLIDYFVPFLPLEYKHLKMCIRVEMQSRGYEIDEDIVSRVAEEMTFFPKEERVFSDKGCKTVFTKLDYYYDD
Chain of Follistatin (Homo sapiens) (P19883 whole entry, looked up): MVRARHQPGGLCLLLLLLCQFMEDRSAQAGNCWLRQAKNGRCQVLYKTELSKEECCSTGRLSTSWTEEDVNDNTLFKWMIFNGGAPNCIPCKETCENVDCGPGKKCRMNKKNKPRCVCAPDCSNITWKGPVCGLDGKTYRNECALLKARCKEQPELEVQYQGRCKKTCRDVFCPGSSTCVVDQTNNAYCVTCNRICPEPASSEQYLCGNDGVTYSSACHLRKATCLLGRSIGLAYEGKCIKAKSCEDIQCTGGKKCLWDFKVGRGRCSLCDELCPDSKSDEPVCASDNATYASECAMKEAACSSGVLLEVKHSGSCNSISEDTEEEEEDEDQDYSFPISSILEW
Chain of Luciferin 4-monooxygenase (Photinus pyralis) (P08659 whole entry, looked up): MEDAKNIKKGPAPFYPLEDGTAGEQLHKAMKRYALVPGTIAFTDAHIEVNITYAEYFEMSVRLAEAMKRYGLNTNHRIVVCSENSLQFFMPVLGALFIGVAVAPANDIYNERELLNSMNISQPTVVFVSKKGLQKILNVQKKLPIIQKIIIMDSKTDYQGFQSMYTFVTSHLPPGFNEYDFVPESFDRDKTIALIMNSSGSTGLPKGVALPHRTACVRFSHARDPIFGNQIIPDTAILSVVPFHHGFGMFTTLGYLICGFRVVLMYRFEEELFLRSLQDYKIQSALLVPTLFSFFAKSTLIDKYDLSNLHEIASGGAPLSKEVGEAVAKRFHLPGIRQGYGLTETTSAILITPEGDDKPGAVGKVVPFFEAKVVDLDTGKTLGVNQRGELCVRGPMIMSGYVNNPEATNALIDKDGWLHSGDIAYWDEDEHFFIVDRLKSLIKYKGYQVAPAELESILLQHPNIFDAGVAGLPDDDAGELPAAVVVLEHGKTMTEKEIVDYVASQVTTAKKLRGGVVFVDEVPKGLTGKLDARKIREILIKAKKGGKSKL
Chain of Fibroblast growth factor 2 (Homo sapiens) (P09038 whole entry, looked up): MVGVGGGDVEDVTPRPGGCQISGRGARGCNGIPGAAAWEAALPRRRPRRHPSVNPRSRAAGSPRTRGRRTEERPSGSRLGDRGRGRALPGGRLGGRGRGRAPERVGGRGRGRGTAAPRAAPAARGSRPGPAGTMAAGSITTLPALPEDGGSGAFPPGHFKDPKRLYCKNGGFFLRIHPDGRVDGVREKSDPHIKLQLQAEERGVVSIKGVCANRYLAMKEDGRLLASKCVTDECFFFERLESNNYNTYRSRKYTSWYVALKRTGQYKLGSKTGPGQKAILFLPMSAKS
Chain of Focal adhesion kinase 1 (Homo sapiens) (Q05397 whole entry, looked up): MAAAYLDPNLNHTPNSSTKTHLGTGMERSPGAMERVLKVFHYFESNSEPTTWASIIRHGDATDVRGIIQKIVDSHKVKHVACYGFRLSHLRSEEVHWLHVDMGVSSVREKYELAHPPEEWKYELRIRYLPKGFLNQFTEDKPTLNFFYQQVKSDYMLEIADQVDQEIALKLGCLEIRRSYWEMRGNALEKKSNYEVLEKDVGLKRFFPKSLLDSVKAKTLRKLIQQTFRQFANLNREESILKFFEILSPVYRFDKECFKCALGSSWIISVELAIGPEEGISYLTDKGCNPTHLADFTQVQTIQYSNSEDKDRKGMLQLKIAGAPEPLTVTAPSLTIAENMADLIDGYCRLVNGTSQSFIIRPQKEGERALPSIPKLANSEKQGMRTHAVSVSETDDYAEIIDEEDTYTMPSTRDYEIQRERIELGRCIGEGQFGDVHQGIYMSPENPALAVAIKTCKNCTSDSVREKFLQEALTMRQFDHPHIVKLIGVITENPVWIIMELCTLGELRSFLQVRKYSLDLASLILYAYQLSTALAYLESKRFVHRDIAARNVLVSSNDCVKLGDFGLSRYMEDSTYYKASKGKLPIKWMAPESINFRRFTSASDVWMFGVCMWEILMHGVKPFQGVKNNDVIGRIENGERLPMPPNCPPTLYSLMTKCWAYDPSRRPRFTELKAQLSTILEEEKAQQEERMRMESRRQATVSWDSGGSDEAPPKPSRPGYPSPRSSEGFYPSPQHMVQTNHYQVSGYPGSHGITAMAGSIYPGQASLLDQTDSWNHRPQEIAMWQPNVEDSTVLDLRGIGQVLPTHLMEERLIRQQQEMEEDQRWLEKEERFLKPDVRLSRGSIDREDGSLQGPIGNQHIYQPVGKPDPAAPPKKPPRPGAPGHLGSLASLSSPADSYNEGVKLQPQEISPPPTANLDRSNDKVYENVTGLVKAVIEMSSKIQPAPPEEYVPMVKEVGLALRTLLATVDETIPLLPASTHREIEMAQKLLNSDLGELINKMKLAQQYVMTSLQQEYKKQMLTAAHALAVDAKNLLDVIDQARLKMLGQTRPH

| SMILES | composite z-score [1] | composite z-score [2] | composite z-score [3] | composite z-score [4] | composite z-score [5] | composite z-score [6] | z-score [7] | composite z-score [8] | composite z-score [9] | z-score [10] | composite z-score [11] | z-score [12] | z-score [13] | z-score [14] | z-score [15] | composite z-score [16] | composite z-score [17] | composite z-score [18] | composite z-score [19] | composite z-score [20] |
| --- | --- | --- | --- | --- | --- | --- | --- | --- | --- | --- | --- | --- | --- | --- | --- | --- | --- | --- | --- | --- |
| C[C@H]1ON(c2ccc(C(=O)OC(C)(C)C)cc2)[C@@H](c2ccc(O)cc2)[C@@H]1C(=O)N1C(=O)OC[C@@H]1c1ccccc1 | 0.82 | 1.13 | 0.429 | 0.935 | 1.22 | 1.4 | -0.802 | 0.724 | 0.38 | -0.587 (inactive) | 0.382 | -2.3 (inactive) | -0.0446 (inactive) | 0.846 (inactive) | 0.0621 (inactive) | 0.179 | -0.114 | -0.0484 | 0.39 | 1.97 |
| CC[C@H]1C2=C3C(CC[C@H]4C(OCc5ccc(F)cc5C(F)(F)F)OC[C@](C)([C@@H]34)N(C(=O)OC(C)(C)C)C2)C2COC(=O)OCC21 (stereo not given in full) | 0.0812 | 1.17 | 1.55 | 0.979 | 0.432 | -1.39 | 1.86 | -0.233 | 0.688 | -0.198 (inactive) | 0.0641 | -2.57 (inactive) | 0.265 (inactive) | 0.576 (inactive) | 0.204 (inactive) | 1.44 | 0.0003 | 0.246 | 0.666 | 0.0392 |
| COc1cc2c(cc1O)C(C)N(Cc1cc3c(cc1Br)OCO3)CC2 (stereo not given) | -0.408 | -1.4 | -0.618 | -1.01 | -0.381 | -0.437 | -0.472 | -0.46 | -0.55 | -0.499 (inactive) | -0.131 | -3.33 (inactive) | 0.3 (inactive) | 1.27 (inactive) | 0.861 (inactive) | -0.679 | -0.157 | -1.12 | -0.829 | -0.836 |
| CC(C)C(O)C1C=CC2C(=O)N(C)C(=O)C2N1N(c1ccccc1)c1ccccc1 (stereo not given) | 0.545 | -0.735 | 0.523 | 0.597 | -0.0394 | -0.926 | 0.953 | -0.852 | 0.357 | 0.734 (inactive) | -0.18 | 0.909 (inactive) | 0.633 (inactive) | 0.0535 (inactive) | -0.136 (inactive) | 0.0226 | -0.0332 | -0.141 | 0.369 | -1.28 |
| O=c1cccc(-c2cccc(Cl)c2)o1 | 0.417 | 1.11 | 0.682 | 0.2 | -0.0992 | -0.332 | 0.0374 | -0.014 | 0.11 | 0.672 (inactive) | 0.0303 | -1.07 (inactive) | 0.96 (inactive) | 0.631 (inactive) | -1.05 (inactive) | 0.244 | 0.0047 | 0.34 | 0.617 | -0.215 |
| CCCCC(CC)C(O)C1C=CC2C(=O)N(c3ccccc3)C(=O)C2N1Nc1ccc([N+](=O)[O-])cc1 (stereo not given) | 1.48 | 1.23 | 0.623 | 1.04 | 1.21 | 0.456 | -1.19 | 0.39 | 1.02 | 0.262 (inactive) | 0.382 | -0.728 (inactive) | 0.00163 (inactive) | 0.285 (inactive) | -0.0973 (inactive) | 1.41 | 0.32 | 0.202 | 0.923 | -0.277 |
| CCOC(=O)C[C@H]1[C@H](OC(=O)Cc2ccc3c(c2)OCO3)[C@@H](NC(=O)Cc2ccc(OC)cc2)c2cc(OCCCO)ccc2N1C(=O)c1ccccc1 | 0.0506 | 0.814 | 0.668 | 0.511 | 0.41 | 0.251 | 1.57 | 0.389 | 0.956 | -0.566 (inactive) | 0.194 | -0.0801 (inactive) | -0.112 (inactive) | 0.222 (inactive) | -0.377 (inactive) | 0.421 | -0.103 | -0.334 | 0.426 | 0.528 |
| COc1ccc(NC(=O)O[C@H]2[C@H](OC(=O)Nc3ccc4c(c3)OCO4)[C@@H](OC(=O)Nc3ccc4c(c3)OCO4)[C@@H](OC)O[C@@H]2CO)cc1 | 1.34 | 1.25 | 0.316 | 0.922 | 1.16 | 0.802 | -0.669 | 0.598 | 0.943 | -4.27 (inactive) | 0.201 | -3.73 (inactive) | -0.488 (inactive) | 1.85 (inactive) | -0.559 (inactive) | 1.38 | 0.277 | 0.812 | 1.27 | 1.27 |
| COCCOC(=O)N1C(=O)[C@@]2(c3cc(C#CC4(O)CCCCCC4)ccc31)[C@H](c1ccccc1OCCO)N1[C@H](c3ccccc3)[C@H](c3ccccc3)OC(=O)[C@H]1[C@@H]2C(N)=O | 1.47 | 1.18 | 0.639 | 0.872 | 1.41 | 1.51 | -1.68 | 1.56 | 1.02 | -0.927 (inactive) | 0.448 | -6.31 (inactive) | 0.754 (inactive) | 0.245 (inactive) | 0.0169 (inactive) | 0.421 | -0.0494 | 0.749 | 0.761 | 1.97 |
| O=C(O)[C@H]1C[C@H]2C(=O)N3CCC[C@H]3C(=O)N2[C@H]1c1cccc(OCCO)c1 | 2.79 | 0.658 | -0.525 | 0.0871 | 1.32 | 0.871 | 1.95 | 0.232 | 0.227 | -1.97 (inactive) | 0.188 | -0.716 (inactive) | 0.0521 (inactive) | 0.818 (inactive) | 0.0548 (inactive) | -0.0748 | -0.154 | 0.847 | 1.57 | 0.643 |
| CN(C)C(=O)[C@]1(CCC(=O)OC(C)(C)C)N=C(c2ccc(OCCCO)cc2)O[C@@H]1c1ccccc1 | 2.57 | 1.27 | 0.712 | 0.97 | 0.562 | 0.399 | 1.58 | -0.781 | 0.448 | -1.41 (inactive) | 0.677 | 0.325 (inactive) | 1.02 (inactive) | 0.493 (inactive) | 0.524 (inactive) | -0.092 | -0.0791 | 0.69 | 2.2 | -0.857 |
| CO[C@H]1O[C@H](CO)[C@@H](OC(=O)Nc2ccc(C(F)(F)F)cc2)[C@H](OC(=O)Nc2ccc3c(c2)OCO3)[C@H]1OC(=O)Nc1ccc2c(c1)OCO2 | 2.97 | 1.17 | 1.33 | 0.806 | 0.977 | 0.395 | -1.16 | 0.871 | 1.07 | -7.72 (inactive) | 0.259 | -4.23 (inactive) | 0.558 (inactive) | 1.54 (inactive) | 1.38 (inactive) | 0.656 | 0.234 | 0.201 | 0.746 | 0.99 |
